In the supplement of paper PMC13380429:
Unmarked numbers belong to inactive results.

System: Vero E6 infected with SARS-CoV-2
Test: inhibition of SARS-CoV-2 cytopathic effect; higher = more antiviral protection, active = above 15
Conditions: 48 h

SMILES | inhibition of SARS-CoV-2 cytopathic effect (1 nM) | inhibition of SARS-CoV-2 cytopathic effect (8.33 nM) | inhibition of SARS-CoV-2 cytopathic effect (100 nM) | inhibition of SARS-CoV-2 cytopathic effect (833.33 nM) | inhibition of SARS-CoV-2 cytopathic effect (10000 nM)
CNC[C@@H]1CC[C@@H](N)[C@@H](O[C@H]2[C@H](O)[C@@H](O[C@H]3OC[C@](C)(O)[C@H](NC)[C@H]3O)[C@H](N)C[C@@H]2N)O1 [micronomicin] | 0.04% | 1.42% | 0.72% | 3.66% | -0.03%
Cc1ccc(NC2=CC(=O)c3sc(C)nc3C2=O)cc1 [ryuvidine] | 1.42% | 4.18% | 4.56% | 6.56% | -20.4%
c1ccc(C[C@H](c2ccccc2)N2CCCCC2)cc1 (racemic) [1-(1,2-diphenylethyl)piperidine-(+/-)] | 0.78% | 0.67% | 0.96% | 0.92% | 2.17%
COC(=O)C1=C(C)NC(C)=C(C(=O)OCCSc2ccccc2)[C@@H]1C | -2.31% | -3.84% | -2.77% | -0.76% | 3.1%
CCOC(=O)[C@@]1(CCCCCCOc2ccc(Cl)cc2)CO1 [etomoxir] | -0.23% | -0.29% | 1.79% | 2.79% | -4.51%
Cn1c(=O)c2c(ncn2CC(O)CO)n(C)c1=O (stereo not given) [dyphylline] | 1.96% | -3.64% | 0.25% | 1.93% | -0.77%
Cc1ncc([N+](=O)[O-])n1CCO [metronidazole] | 1.71% | -0.45% | 1.81% | 0.19% | -1.16%
CC(C)(C)C(=O)Oc1ccc(S(=O)(=O)Nc2ccccc2C(=O)NCC(=O)O)cc1 [sivelestat] | 1.78% | -0.24% | 0.61% | 1.84% | -1.94%
Nc1[nH]cnc2ncnc1-2 [adenine] | 1.26% | 0.3% | 3.06% | 6.45% | 3.2%
Cn1nccc1Nc1nccc(-c2ccn([C@H](CO)c3ccc(Cl)c(F)c3)c(=O)c2)n1 | 0.72% | 0.13% | -0.395% | -5.82% | -9.29%
CCCC(=O)N1CCCN(c2nc(N)c3cc(OC)c(OC)cc3n2)CC1 [bunazosin] | -0.32% | -1.38% | 1.21% | 0.02% | 0.07%
C=CC(=O)Nc1ccc2ncnc(Nc3ccc(OCc4cccc(F)c4)c(Cl)c3)c2c1 | -1.9% | 1.55% | -0.97% | -0.61% | -3.89%
Oc1cccc(Nc2ccc(Nc3cccc(O)c3)nn2)c1 [beta-amyloid-synthesis-inhibitor] | -0.67% | 1.31% | 0.24% | 1.07% | 4.99%
CCOC(=O)Nc1ccc2c(c1)N(C(=O)CCN1CCOCC1)c1ccccc1S2 [moracizine] | 0.84% | 3.43% | -0.23% | 2.61% | 5.32%
CC[C@H](CC[C@@H](C)[C@H]1CC[C@H]2[C@@H]3CC=C4C[C@@H](O)CC[C@]4(C)[C@H]3CC[C@]12C)C(C)C [beta-Sitosterol] | 0.66% | 2.31% | 1.23% | -2.15% | -1.08%
N[C@H]1CCN(O)C1=O | -2.5% | -0.335% | -0.065% | -1.54% | 0.17%
C[N+]1(C)CCc2cc3c(cc2[C@H]1[C@@H]1OC(=O)c2c1ccc1c2OCO1)OCO3 [bicuculline-methochloride-(-)] | -4.58% | 0.48% | 0.65% | 3.59% | -2.23%
COCC1=C(C(=O)O)N2C(=O)[C@@H](NC(=O)/C(=N\OC)c3csc(N)n3)[C@H]2SC1 [cefpodoxime] | -1.12% | -1.09% | -1.76% | -0.98% | -1.12%
O=C(O)c1cc(/N=N/c2ccc(O)c(C(=O)O)c2)ccc1O [olsalazine] | 1.15% | 2.03% | 0.75% | 2.78% | 1.21%
Nc1ccc(-c2nc3ccc(-c4nc5ccc(N)cc5[nH]4)cc3[nH]2)cc1 | -0.32% | 0.21% | -0.94% | 2.79% | 6.35%

SMILES | inhibition of SARS-CoV-2 cytopathic effect (1 nM) | inhibition of SARS-CoV-2 cytopathic effect (8.33 nM) | inhibition of SARS-CoV-2 cytopathic effect (100 nM) | inhibition of SARS-CoV-2 cytopathic effect (833.33 nM) | inhibition of SARS-CoV-2 cytopathic effect (10000 nM)
Oc1ccc(Cl)cc1Cc1cc(Cl)ccc1O [dichlorophen] | -4.53% | 0.22% | -2.85% | -2.86% | 1.46%
COc1c(O)cc2c(c1O)[C@@H]1O[C@H](CO)[C@@H](O)[C@H](O)[C@H]1OC2=O [bergenin] | -3.29% | -2.26% | -0.14% | 0.39% | -1.22%
CC1(C)[C@@H](O)CC[C@]2(C)[C@H]3C(=O)C=C4[C@@H]5C[C@@](C)(C(=O)O)CC[C@]5(C)CC[C@@]4(C)[C@]3(C)CC[C@@H]12 [enoxolone] | -3.08% | -3.58% | -1.05% | 2.65% | -0.55%
CCN(CC)CCOC(=O)C1(c2ccc([N+](=O)[O-])cc2)CCCC1 [nitrocaramiphen] | -3.06% | 1.17% | 1.69% | -0.19% | -0.92%
NCCCC(O)(P(=O)(O)O)P(=O)(O)O [alendronate] | -2.08% | -1.44% | 0.15% | -0.56% | -0.44%
CN1CCN2c3c(cccc31)[C@@H]1CN(CCCC(=O)c3ccc(F)cc3)CC[C@@H]12 [lumateperone] | -2.67% | 2.96% | 2.88% | 2.75% | 2.86%
CC(C)(O)c1ccccc1CC[C@@H](SCC1(CC(=O)O)CC1)c1cccc(/C=C/c2ccc3ccc(Cl)cc3n2)c1 [montelukast] | 0.18% | 0.4% | -0.23% | -0.66% | -4.23%
O=C(Nc1nc(-c2cc(Cl)cs2)c(N2CCN(C3CCCCC3)CC2)s1)c1cnc(N2CCC(C(=O)O)CC2)c(Cl)c1 [avatrombopag] | 2.06% | 0.14% | 0.09% | -3.82% | -0.97%
O=Cc1cn(Cc2ccc(Cl)cc2)c2ccccc12 [oncrasin-1] | 1.13% | -1.86% | 2.77% | 2.11% | 2.76%
NC1=N[C@@]2(c3cc(NC(=O)c4ccc(F)cn4)ccc3F)COC[C@H]2CS1 | -3.54% | -0.32% | -4.37% | -2.3% | -4.47%
CC(=O)Oc1ccccc1C(=O)O [aspirin] | -5.74% | -5.82% | -7.3% | -5.09% | -12.8%
O=C(NC1CCN(CCc2c[nH]c3ccccc23)CC1)c1ccccc1 [indoramin] | 0.38% | 1.24% | 0.6% | -1.28% | -4.57%
CC(=O)[C@H]1CC[C@H]2[C@@H]3CC[C@H]4C[C@H](O)CC[C@]4(C)[C@H]3C(=O)C[C@]12C [alfaxalone] | -1.46% | 0.56% | -1.95% | -1.55% | -4.57%
C(#Cc1nc2ncccc2nc1OCCN1CCCC1)c1ccccc1 | -1.59% | -0.87% | -1.72% | 7.05% | 15.8% (active)
COc1ccccc1N1CCN(CC(O)COc2cc(OC)c(OC)c(OC)c2)CC1 (stereo not given) [enciprazine] | 0.76% | 1.14% | 0.33% | -0.53% | -2.4%
NC[C@H]1CC[C@H](C(=O)O)CC1 [tranexamic-acid] | 1.98% | 1.51% | 2.74% | 0.85% | -0.32%
C[C@@]1(c2cc(-c3cncnc3)c(F)cc2F)CCSC(N)=N1 | -0.91% | -3.4% | -0.51% | -2% | -3.12%
Cc1coc2c1C(=O)C(=O)c1c-2ccc2c1CCCC2(C)C [tanshinone-IIA] | -0.65% | 2.92% | 0.8% | -7.33% | -6.78%
COc1ccc(C2CC(c3c(O)cc(C)oc3=O)=NCCS2)c(OC)c1 (stereo not given) | 0.21% | 3.01% | -2.07% | -0.81% | -8.62%
